The text below walks through data of PubChem BioAssay (NCI).

Compounds without any hit were thinned out: in the full panel of roughly 83,000, 20% have a hit.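 Each cell line was grown in a 96-well plate and treated with one concentration of compound for 48 hours. Values below 10 were considered active.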 A number with no mark means an inactive call. The source made the active and inactive calls.

The test system of the first test is EKVX NSCLC. Briefly: NCI-60 one-dose screen, 48 h (100 = growth as untreated, 0 = no growth, -100 = all killed). The following applies: 10 µM unless noted.
Regarding `Cc1c2cccnc2c(C)c2c1c1cc(CO)ccc1n2C`, the growth was 20.3%.

As for `S=c1[nH]c(=S)c2c(-c3ccccc3)c(-c3ccccc3)oc2[nH]1`, the growth was 103%.

For `CCC1S/C(=N\N=C(\C)c2cc3cc(Cl)ccc3o2)N(c2ccccc2)C1=O` (stereo unspecified), the growth was 102%.

For the compound `CCN(CC)Cc1cc(Nc2ccnc3cc(Cl)ccc23)ccc1O`, the growth was 68.5%.

As for `CCOC(=O)C(Cc1ccc(OC)cc1)C(=O)OCC`, the growth is 69.3%.

Turning to `CC1(C)CC[C@]2(C(=O)N[C@H](CO)Cc3ccccc3)CC[C@]3(C)C(=CC[C@@H]4[C@@]5(C)CCCNC(C)(C)[C@@H]5CC[C@]43C)[C@@H]2C1`, the growth is 90.9%.

Take `CC(C)(C)n1cc(-c2ccnc(NCCNS(=O)(=O)c3ccc(O)cc3)c2)c(-c2cccc(O)c2)n1`: the growth was 104%.

As for `CC1(C)C(N)=Nc2cc(OCCCN3Cc4ccccc4C3)c(OCC3CC3)cc21`, the growth was 77.6%.

For the compound `CCOC(=O)C(=CNc1cnc(Nc2ccc(N3CCOCC3)cc2)nc1Oc1ccc(OC)cc1)C(=O)OCC`, the growth was 87.1%.

As for `O=C(Nc1ccccc1O)c1ccc(CNC(=O)c2ccsc2Nc2ccnc(C(F)(F)F)c2)cc1`, the growth was 37.8%.

Regarding `CC(=O)ON1CCCC(P(=O)(OCCSC(=O)C(C)(C)C)OCCSC(=O)C(C)(C)C)C1=O` (stereo unspecified), the growth is 22.8%.

Another test deals with SN12C renal. Described as above. The settings on record: 10 µM unless noted.
Take `C[n+]1ccc(CCc2c[nH]c3ccccc23)cc1`: the growth was 93.7%.

For the compound `O=C(CI)NC(=O)NC(=O)NCc1ccccc1`, the growth is 33%.

Take `O=C1/C=C/[C@@H](O)[C@@H]2C[C@@H](O)C[C@H]2/C=C/CCC[C@@H](O)CCO1`: the growth was 106%.

Regarding `CC/C=C\C[C@H](O)C/C=C1/C(=O)C=C[C@@H]1C/C=C\CCCC(=O)O`, the growth was 46.2%.

Take `CCCCNC(=O)c1cc([N+](=O)[O-])cc(C2CCCCC2)c1O`: the growth was 31.9%.

As to `CC(=C(c1ccc(OCCN2CCCCC2)cc1)c1ccc(OCCN2CCCCC2)cc1)c1ccc(Cl)cc1`, the growth is -91.1% (active).

Regarding `S=C(c1ccc2c(c1)OCO2)N1CCN(c2cccc(Cl)c2)CC1`, the growth is 50.7%.

Take `COc1ccc(/C(C)=C(/c2ccc(OCCCN(C)C)cc2)c2ccc(OC(=O)c3ccccc3)cc2)cc1`: the growth was 79.1%.

For `Cc1c(CC(=S)N2CCOCC2)nnn1-c1cccc(C(F)(F)F)c1`, the growth was 103%.

`COc1cccc(/C=C/C(=O)c2cc3c(N)c(C(=O)Nc4cccc5ccccc45)sc3nc2C)c1`: the growth was -27.9% (active).

For `COc1cc(OC)c2sc(-c3ccc(-n4cncc4-c4cc(OC)c(OC)c(OC)c4)cc3)nc2c1`, the growth is 68.7%.

For the compound `COC(=O)C(Cc1ccccc1)NC(=O)c1ccc(NC(=O)c2[nH]c(C)c(Cl)c2Cl)c(OC(C)C)c1` (stereo unspecified), the growth is 16%.

As to `O=C(N/N=C\c1cccc([N+](=O)[O-])c1)N/N=C/c1cccc([N+](=O)[O-])c1`, the growth is 96.8%.

Take `COc1ccccc1N(C(C)=O)C1=C(Cl)C(=O)c2ccccc2C1=O`: the growth is 16%.

For the compound `COc1cccc(CNc2c3ccccc3nc3ccccc23)c1`, the growth was 37.9%.

As for `NC1(CO)COC(c2ccccc2)OC1` (stereo unspecified), the growth was 104%.

For the compound `CO[C@H](C(=O)[C@@H](O)[C@@H](C)O)[C@@H]1Cc2cc3cc(O[C@H]4C[C@@H](O[C@H]5C[C@@H](O)[C@H](O)C(C)O5)[C@H](O)C(C)(O)O4)cc(O)c3c(O)c2C(=O)[C@H]1O[C@H]1C[C@@H](O[C@H]2C[C@@H](O[C@H]3C[C@@H](OC)[C@H](O)C(C)O3)[C@@H](O)C(C)O2)[C@H](O)C(C)O1` (stereo partly specified), the growth was 20.5%.

Regarding `N#Cc1c(-c2ccccc2)nc(SCC(O)CN2CCOCC2)nc1N1CCOCC1` (stereo unspecified), the growth is 57.8%.

As to `COc1cc(-c2nc3cc(Cl)c(Cl)cc3[nH]2)ccc1OCC(=O)N=Nc1c(O)[nH]c2ccc(Cl)cc12`, the growth was 0.477% (active).

Consider `CNC(=O)c1ccccc1Nc1nc(Nc2cc(OC)c(OC)c(OC)c2)ncc1Br`, for which the growth is -40.7% (active).

Take `C=C(C)[C@@H]1CC[C@]2(C(N)=O)CC[C@]3(C)[C@H](CC[C@@H]4[C@@]5(C)CC[C@H](OCCC#N)C(C)(C)[C@@H]5CC[C@]43C)[C@@H]12`: the growth is 78.5%.

For `N#C/C(=C\C=C\c1ccc(-c2cc(Cl)ccc2Cl)o1)c1nc2ccccc2s1`, the growth was 92%.

On to `COc1ccc(/C=C/C(c2cc(OC)c(OC)c(OC)c2)n2ccnc2)cc1O` (stereo unspecified), for which the growth was 57.2%.

On to `Cc1ccc2nc(/C(C#N)=C(/CCCO)NC(Cc3ccccc3)C(=O)OCc3ccccc3)[nH]c(=O)c2c1` (stereo unspecified), for which the growth was 103%.

Turning to `N#C/C(=C\c1ccc(-c2cccc(C(F)(F)F)c2)o1)c1ccccc1`, the growth was 90.2%.

As to `O=C(NC1CC(F)C1)c1cc2cccnc2n1-c1ccc(Cl)c(Cl)c1` (stereo unspecified), the growth is 96.4%.

Take `CCNC(=O)Oc1ccc(/C(=C(/CC)Cc2ccccc2)c2ccc(OCCN3CCCC3)cc2)cc1`: the growth is 92.7%.

Consider `COc1cc(C2C(C(=O)OCc3ccccc3)=C(C)NC(C)=C2C(=O)OCc2ccccc2)cc(OC)c1OC`, for which the growth was 29.1%.

In the case of `CN(Cc1cc(Br)cc(Br)c1O)Cc1cc(Br)cc(Br)c1O`, the growth was 45.1%.

For the compound `Cc1c2cccnc2c(C)c2c1c1cc(CO)ccc1n2C`, the growth is 14.7%.

With `S=c1[nH]c(=S)c2c(-c3ccccc3)c(-c3ccccc3)oc2[nH]1`, the growth was 95.3%.

Take `CCC1S/C(=N\N=C(\C)c2cc3cc(Cl)ccc3o2)N(c2ccccc2)C1=O` (stereo unspecified): the growth is 118%.

As for `CCN(CC)Cc1cc(Nc2ccnc3cc(Cl)ccc23)ccc1O`, the growth was 81.9%.

Take `CCOC(=O)C(Cc1ccc(OC)cc1)C(=O)OCC`: the growth is 40%.

On to `CC1(C)CC[C@]2(C(=O)N[C@H](CO)Cc3ccccc3)CC[C@]3(C)C(=CC[C@@H]4[C@@]5(C)CCCNC(C)(C)[C@@H]5CC[C@]43C)[C@@H]2C1`, for which the growth was 78.6%.

Take `CC(C)(C)n1cc(-c2ccnc(NCCNS(=O)(=O)c3ccc(O)cc3)c2)c(-c2cccc(O)c2)n1`: the growth is 98.3%.

For the compound `CC1(C)C(N)=Nc2cc(OCCCN3Cc4ccccc4C3)c(OCC3CC3)cc21`, the growth was 84.5%.

Consider `CCOC(=O)C(=CNc1cnc(Nc2ccc(N3CCOCC3)cc2)nc1Oc1ccc(OC)cc1)C(=O)OCC`, for which the growth was 26.6%.

As for `O=C(Nc1ccccc1O)c1ccc(CNC(=O)c2ccsc2Nc2ccnc(C(F)(F)F)c2)cc1`, the growth is 45.9%.

As for `CC(=O)ON1CCCC(P(=O)(OCCSC(=O)C(C)(C)C)OCCSC(=O)C(C)(C)C)C1=O` (stereo unspecified), the growth was 3.59% (active).
